The results in this text go back to PubChem BioAssay (NCATS).

Inconclusive results are not listed. A call without a number means that no potency is given here. Calls of active or inactive are those of the source. The call rests on the fitted dose curve; in most records, active means well fitted curve in the direction sought with a large enough effect; inconclusive means small, poorly fitted or top-dose-only effect, or another doubt; inactive means no such curve, though single readings can be large; an effect the other way counts as inactive or inconclusive.

Chain of Muscarinic acetylcholine receptor M1 (Rattus norvegicus) (P08482 whole entry, looked up): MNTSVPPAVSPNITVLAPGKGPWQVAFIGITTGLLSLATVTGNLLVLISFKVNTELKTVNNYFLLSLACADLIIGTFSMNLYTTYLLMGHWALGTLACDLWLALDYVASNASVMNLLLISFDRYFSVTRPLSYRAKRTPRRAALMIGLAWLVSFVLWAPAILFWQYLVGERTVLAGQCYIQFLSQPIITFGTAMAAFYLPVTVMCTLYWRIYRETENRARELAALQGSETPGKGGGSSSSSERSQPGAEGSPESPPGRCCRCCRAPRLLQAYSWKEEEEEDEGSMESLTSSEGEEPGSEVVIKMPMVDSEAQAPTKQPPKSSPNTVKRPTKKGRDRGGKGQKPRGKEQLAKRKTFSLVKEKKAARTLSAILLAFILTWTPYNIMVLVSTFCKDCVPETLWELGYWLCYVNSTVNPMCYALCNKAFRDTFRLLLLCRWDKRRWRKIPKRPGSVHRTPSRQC

For the first experiment, the target named is Muscarinic acetylcholine receptor M1 (Rattus norvegicus) (UniProt P08482). Description: qHTS Assay for Antagonists of Acetylcholine Muscarinic M1 Receptor: Measurement of IP-One Response (AID 944). Further: nearly all actives have a fitted effect of over 75% in size. Further: potency means the concentration at half of the fitted maximal effect. As to conditions: CHO-M1 cells, IP-One HTRF, antagonist mode; series mostly up to 46.1 µM. In short, it runs like this:
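Steps: plate transfected CHO-M1 cells overnight; add test compound, 10 min; add carbachol (200 nM, EC80) in stimulation buffer with LiCl; incubate 30 min; add labelled IP1 tracer and anti-IP1 antibody in lysis buffer; read HTRF after 10 min.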
(qHTS replaces the single test concentration by a dilution series.)
Regarding `CN=C(N)NCCC[C@H](N)C(=O)O`, the Potency result is “inactive”. On the same count and under the same terms, under `CC(C)(C)NC[C@H](O)COc1nsnc1N1CCOCC1` stands “inactive”; under `NS(=O)(=O)Cc1noc2ccccc12`, “inactive”; under `CN(C)CCC[C@@]1(c2ccc(F)cc2)OCc2cc(C#N)ccc21`, 10 µM (active).

The target of the next experiment is Pyruvate kinase (Leishmania mexicana) (UniProt Q27686). Description: qHTS Validation Assay for Inhibitors of Leishmania Mexicana Pyruvate Kinase (AID 945). As to conditions: purified L. mexicana pyruvate kinase, enzyme activity, E451W mutant enzyme; series mostly up to 57.5 µM. In short, it runs like this: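 Luminescent ATP detection (PKLight) after a 1 h room-temperature reaction of 0.2 nM LmPYK E451W mutant with 0.5 mM PEP and 0.1 mM ADP at pH 7.2. Activity is normalized to DMSO-only control wells.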
Chain of Pyruvate kinase (Leishmania mexicana) (Q27686 2-499 E452W): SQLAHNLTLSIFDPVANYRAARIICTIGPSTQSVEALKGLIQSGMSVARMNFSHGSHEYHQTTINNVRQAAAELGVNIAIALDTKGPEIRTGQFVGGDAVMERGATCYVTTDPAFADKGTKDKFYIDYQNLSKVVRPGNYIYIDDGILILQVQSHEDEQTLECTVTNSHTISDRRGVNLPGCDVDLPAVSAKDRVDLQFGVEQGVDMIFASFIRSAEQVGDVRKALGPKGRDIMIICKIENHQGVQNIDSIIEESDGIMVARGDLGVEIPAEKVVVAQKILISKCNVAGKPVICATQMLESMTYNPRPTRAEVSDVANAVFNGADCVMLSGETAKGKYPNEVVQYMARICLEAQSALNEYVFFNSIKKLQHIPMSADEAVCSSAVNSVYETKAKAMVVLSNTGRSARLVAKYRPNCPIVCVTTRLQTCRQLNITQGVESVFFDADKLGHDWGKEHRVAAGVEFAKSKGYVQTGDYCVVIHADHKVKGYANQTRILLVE
As for `CN=C(N)NCCC[C@H](N)C(=O)O`, the compound was classed as inactive.

On to `CC(C)(C)NC[C@H](O)COc1nsnc1N1CCOCC1`, for which the call was inactive. Regarding `NS(=O)(=O)Cc1noc2ccccc12`, the call was inactive. Consider `CN(C)CCC[C@@]1(c2ccc(F)cc2)OCc2cc(C#N)ccc21`, for which the outcome was inactive. As for `CN1CCC[C@@H]1CCO[C@](C)(c1ccccc1)c1ccc(Cl)cc1`, the outcome was inactive.

System in the next experiment: not listed separately
Briefly: MultiTox-Fluor Cytotoxicity Assay - LYMP1-001 - Dead Cells (AID 946).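 Further: cells exposed to compound for 16 h.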 As to conditions: LYMP1-001 lymphoblastoid cells, dead-cell protease fluorescence; series mostly up to 92.2 µM. Put shortly: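 LYMP1-001 lymphoblastoid cells (2500/well) treated 16 h at 37 C. Dead-cell protease cleavage of bis-AAF-R110 read at Ex/Em 485/520. Normalized to DMSO and 15 uM tetraoctylammonium bromide; AC50 from Hill fits.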
With `O=C(O)c1ccc(S(=O)(=O)N(Cl)Cl)cc1`, the outcome was inactive. On the same count and under the same terms, under `OC[C@H]1O[C@@H]2O[C@H]3[C@H](O)[C@@H](O)[C@@H](O[C@H]4[C@H](O)[C@@H](O)[C@@H](O[C@H]5[C@H](O)[C@@H](O)[C@@H](O[C@H]6[C@H](O)[C@@H](O)[C@@H](O[C@H]7[C@H](O)[C@@H](O)[C@@H](O[C@H]8[C@H](O)[C@@H](O)[C@@H](O[C@H]1[C@H](O)[C@H]2O)O[C@@H]8CO)O[C@@H]7CO)O[C@@H]6CO)O[C@@H]5CO)O[C@@H]4CO)O[C@@H]3CO` stands “inactive”; under `C=C[C@H]1CN2CC[C@H]1C[C@@H]2[C@@H](O)c1ccnc2ccc(OC)cc12`, “inactive”. `C/C=C/c1ccc(O)c(OC)c1`: the call was inactive.

For `NC(=O)c1ccccc1O`, the compound was classed as inactive. Turning to `COc1cc([C@H]2Oc3cc([C@H]4Oc5cc(O)cc(O)c5C(=O)[C@@H]4O)ccc3O[C@@H]2CO)ccc1O`, the result was inactive. In the case of `CCCN(CCC)S(=O)(=O)c1ccc(C(=O)O)cc1`, the outcome was inactive. With `CCCCC(CC)COC(=O)c1ccc(N(C)C)cc1` (stereo not given), the compound was classed as inactive. Still for that read-out and setting: under `Oc1ccc(Cl)cc1Cc1cc(Cl)ccc1O` stands “inactive”; under `CCOc1ccccc1C(N)=O`, “inactive”; under `COc1ccc(C(=O)c2ccccc2)c(O)c1`, “inactive”. In the case of `COc1ccc(C(Cl)=C(c2ccc(OC)cc2)c2ccc(OC)cc2)cc1`, the outcome was inactive. Consider `CCOc1ccc(NC(C)=O)cc1`, for which the result was inactive.

System in a further experiment: not listed separately
Briefly: Cell Viability - LYMP1-002 - Assay at 16 hr (AID 948). As to conditions: LYMP1-002 lymphoblastoid cell viability; series mostly up to 92.2 µM. Put shortly:
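Seed 2500 LYMP1-002 cells per well in complete medium and hold 5 hr at 37 C. Add compound across a concentration series and incubate 16 hr at 37 C. Add CellTiter-Glo, wait 30 min at room temperature, read luminescence.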
For `O=C(O)c1ccc(S(=O)(=O)N(Cl)Cl)cc1`, the compound was called inactive.

In the case of `OC[C@H]1O[C@@H]2O[C@H]3[C@H](O)[C@@H](O)[C@@H](O[C@H]4[C@H](O)[C@@H](O)[C@@H](O[C@H]5[C@H](O)[C@@H](O)[C@@H](O[C@H]6[C@H](O)[C@@H](O)[C@@H](O[C@H]7[C@H](O)[C@@H](O)[C@@H](O[C@H]8[C@H](O)[C@@H](O)[C@@H](O[C@H]1[C@H](O)[C@H]2O)O[C@@H]8CO)O[C@@H]7CO)O[C@@H]6CO)O[C@@H]5CO)O[C@@H]4CO)O[C@@H]3CO`, the compound was called inactive.

For the compound `C=C[C@H]1CN2CC[C@H]1C[C@@H]2[C@@H](O)c1ccnc2ccc(OC)cc12`, the result was inactive.

`C/C=C/c1ccc(O)c(OC)c1`: the result was inactive. As to `NC(=O)c1ccccc1O`, the outcome was inactive. For the compound `COc1cc([C@H]2Oc3cc([C@H]4Oc5cc(O)cc(O)c5C(=O)[C@@H]4O)ccc3O[C@@H]2CO)ccc1O`, the result was inactive. On the same count and under the same terms, the value for `CCCN(CCC)S(=O)(=O)c1ccc(C(=O)O)cc1` was “inactive”. Same read-out and setting: under `CCCCC(CC)COC(=O)c1ccc(N(C)C)cc1` (stereo not given) stands “inactive”.

Consider `Oc1ccc(Cl)cc1Cc1cc(Cl)ccc1O`, for which the call was inactive. In the case of `CCOc1ccccc1C(N)=O`, the call was inactive. Take `COc1ccc(C(=O)c2ccccc2)c(O)c1`: the compound was called inactive. `COc1ccc(C(Cl)=C(c2ccc(OC)cc2)c2ccc(OC)cc2)cc1`: the outcome was inactive. Take `CCOc1ccc(NC(C)=O)cc1`: the compound was classed as inactive.
